H9c2 protect: modulators protecting cardiomyocytes from myocardial damage; protection from H2O2 cell death, % at 20 µM; H9c2 cardiomyocytes, H2O2 injury protection, ATPLite, 2 h; 360,000 compounds, 0.63% hits;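 active means compounds giving at least 50% protection of heart cells from peroxide-induced death in the single-dose screen, raw or plate-pattern-corrected value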;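 further: 0% = DMSO wells with peroxide and 100% = DMSO wells without peroxide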
PHOSPHO1 block: PHOSPHO1 (human) inhibition | Q8TCT1 | 290,000 compounds, 1.1% hits | recombinant PHOSPHO1, absorbance phosphatase assay | inhibition, % at 13.3 µM | AID 1565; in the data active means inhibition above about 60%
Cl transport mod: modulates chloride dependent transport by human KCC2; KCC2 cells, thallium flux FluoZin-2 fluorescence; 190,000 compounds, 2.2% hits; B-score of Tl+ flux slope (higher = more flux/activation; lower = inhibition) at 10 µM; Q9H2X9;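 active means thallium flux slope and its plate-corrected score both differing from the plate sample mean at a set confidence after two filtering rounds, in either direction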;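 further: slope of fluorescence scaled to starting intensity during 10 to 20 s after thallium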
Target sequence (Q9H2X9 whole entry, looked up): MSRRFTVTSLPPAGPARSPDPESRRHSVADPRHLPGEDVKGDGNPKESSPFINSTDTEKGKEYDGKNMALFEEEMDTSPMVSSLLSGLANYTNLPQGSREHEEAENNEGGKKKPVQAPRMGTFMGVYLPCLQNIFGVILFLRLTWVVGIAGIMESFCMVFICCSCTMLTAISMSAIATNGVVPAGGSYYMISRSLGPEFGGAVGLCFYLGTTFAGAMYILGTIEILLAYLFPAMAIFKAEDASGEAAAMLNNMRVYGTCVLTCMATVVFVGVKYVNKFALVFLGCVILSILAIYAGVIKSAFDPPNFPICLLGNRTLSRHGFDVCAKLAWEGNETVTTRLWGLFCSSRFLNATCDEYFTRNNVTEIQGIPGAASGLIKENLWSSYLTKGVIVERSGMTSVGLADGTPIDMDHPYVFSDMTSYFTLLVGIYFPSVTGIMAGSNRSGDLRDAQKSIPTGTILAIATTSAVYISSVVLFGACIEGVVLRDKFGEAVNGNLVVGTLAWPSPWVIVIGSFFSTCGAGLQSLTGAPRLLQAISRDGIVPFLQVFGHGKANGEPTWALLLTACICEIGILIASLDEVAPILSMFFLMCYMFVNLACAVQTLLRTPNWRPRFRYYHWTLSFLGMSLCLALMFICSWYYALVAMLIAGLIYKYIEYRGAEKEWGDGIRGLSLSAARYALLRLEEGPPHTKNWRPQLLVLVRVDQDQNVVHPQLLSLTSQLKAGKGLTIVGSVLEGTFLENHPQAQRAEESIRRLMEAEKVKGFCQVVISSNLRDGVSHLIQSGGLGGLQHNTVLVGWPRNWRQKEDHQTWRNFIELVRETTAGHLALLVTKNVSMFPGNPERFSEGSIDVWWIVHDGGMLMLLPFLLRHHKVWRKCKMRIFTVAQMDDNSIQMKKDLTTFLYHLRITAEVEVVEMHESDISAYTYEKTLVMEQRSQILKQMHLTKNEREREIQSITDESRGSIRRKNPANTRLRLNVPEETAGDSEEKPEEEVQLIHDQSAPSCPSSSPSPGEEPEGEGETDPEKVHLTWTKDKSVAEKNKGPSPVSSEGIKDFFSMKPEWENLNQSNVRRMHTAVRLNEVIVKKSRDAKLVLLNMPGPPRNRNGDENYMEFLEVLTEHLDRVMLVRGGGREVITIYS
Calb FLC: C. albicans growth modulation with fluconazole | growth inhibition, % (test concentration not listed) | AID 1979 | C. albicans CaCi-2 (fluconazole-resistant clinical isolate) + fluconazole, Alamar Blue growth, 48 h | 300,000 compounds, 0.57% hits;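 active means growth inhibition above about 58% in most replicates, limit read from the data, passing the limit was not always enough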;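 further: all wells also contain fluconazole at 8 µg/ml as a sub-toxic cotreatment; 0% = median of DMSO wells and 100% = median of geldanamycin control wells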
Efflux pump inh: blocks antifungal efflux pumps in multiplex yeast assay | S. cerevisiae Candida pump triplex, Nile Red efflux | AID 485275 | 330,000 compounds, 0.44% hits | inhibition, % at 10 µM;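 active means plate passing quality check with inhibition over a set limit, or well fluorescence over plate mean plus 4 SD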;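 further: Nile Red retained in pooled yeast measured as flow cytometry median fluorescence; 0% = buffer negative control and 100% = Enniatin B positive control; higher means more Nile Red kept so more efflux inhibition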
* hit, by the source's call; i = inactive; ? = inconclusive; nt = not tested or not shown; ! = a repeat was not active. Rows were chosen to be rich in hits. Some 3.3% of all compounds tested hit in one or more screens of this group.

SMILES	H9c2 protect	PHOSPHO1 block	Cl transport mod	Calb FLC	Efflux pump inh
C=CCCCCCCCCc1nc(=S)[nH][nH]1	4	60*	64*	7	0
COc1cc(NC(=O)c2cc(-c3ccccc3)on2)cc(OC)c1OC	3	29	nt	20	0
Cc1cc(N2CCN(C(=O)c3[nH]c(C(F)(F)F)nc3-c3ccccc3)CC2)c2ccccc2n1	4	nt	nt	nt	nt
CCCCNc1nc(Cl)nc(Nc2ccc(C)cc2)n1	-4	nt	nt	7	0
O=C(O)c1cc(S(=O)(=O)Nc2ccc3oc(=O)sc3c2)ccc1O	nt	63*	nt	11	0
CC(C)CCNCC(=O)NC(c1ccccc1)c1ccccc1	4	-24	-0.77	115*	0
CC1CC2(C)Oc3ccccc3C3OCC1(CO)C(C)C32 (configuration not stated)	0	-3	-0.19	-1	0
O=C(O)c1ccc2c3n(nc2c1)-c1ccc(Cl)cc1CO3	nt	-19	nt	-2	0
Cc1ccc(S(=O)(=O)NCCNc2ccc(Br)c(C)c2)cc1	-10	nt	nt	nt	0
O=C(N=Nc1c(O)n(Cc2ccccc2)c2ccccc12)c1ccncc1	45	-3	-1.3	-1	0
CC1=CC(C)C2C(=O)N(CCC[N+](C)(C)C)C(=O)C2C1 (configuration not stated)	-4	94*	0.53	-5	0
COc1ccc(NC(=O)NCCN2CCc3ccccc3C2)cc1	27	-19	-2.4	-11	0
COc1cc(C(=O)N(C)CC2CCN(CCc3cccc(C(F)(F)F)c3)CC2)ccc1C	-8	24	nt	-4	0
Cc1ccc(C(=O)OCC(=O)N2CCCC2)cc1	2	22	nt	-11	0
CCOC(=O)C1=C(C)NC(C)=C(C(=O)OCC)C1C(=O)OCC(=O)NC(C)C	57*!	15	0.77	-2	0
CS(=O)(=O)N1N=C(c2cccs2)CC1c1ccccc1O (configuration not stated)	3	60*	0.42	-8	0
O=C(CSc1nnc(CNc2ccc(F)cc2)n1CC1CCCO1)N1CCOCC1 (configuration not stated)	-1	-22	nt	-5	nt
CC(=O)Nc1ccc2ccccc2c1[N+](=O)[O-]	-2	nt	nt	nt	nt
Cc1c(N=NC2=C(O)CC(C)(C)CC2=O)c(=O)n(-c2ccccc2)n1C	6	-12	0.37	96*	0
CCCCn1c(N)c(N(CCC(C)C)C(=O)COC(=O)c2ccc3ccccc3c2)c(=O)[nH]c1=O	10	nt	nt	nt	nt
O=C(NC(=S)NC1CCCCCC1)c1cncc(Br)c1	-5	15	48*	3	-1
COC(=O)NC(=S)Nc1ccc(Oc2ccc(Cl)cc2Cl)c(Cl)c1	-20	2	11*	-6	0
Cc1ccc(/C=N\NC(=O)c2cc([N+](=O)[O-])cc([N+](=O)[O-])c2)o1	-2	3	4.7*	-2	0
Cc1n[nH]c(=S)c2nn(-c3cccc(Cl)c3)c(C)c12	nt	-37	nt	17	nt
COc1ccc(-n2c(=S)[nH]c3ccccc32)cc1	0	32	23*	?	0
SMILES	H9c2 protect	PHOSPHO1 block	Cl transport mod	Calb FLC	Efflux pump inh
Cc1ccccc1N1CCN(C2CCCN(C(=O)c3cc[n+]([O-])cc3)C2)CC1 (configuration not stated)	7	40	nt	23	0
CC(=O)Nc1ccc(NC(=O)C(C)n2nc(C)c([N+](=O)[O-])c2C)cc1 (configuration not stated)	6	39	0.52	1	0
Fc1ccc(C2CC(c3ccco3)=NN2c2ccccc2)cc1 (configuration not stated)	-11	-10	nt	7	0
Cc1[nH]c2ccccc2c1/C=N/NC(=O)c1cccs1	56*	10	0.14	-12	0
CCCOc1cccc(-c2nnc(NC(=O)c3ccco3)s2)c1	-6	12	nt	88*	0
N#CC1=C2SCN(c3ccccc3)CN2C(=O)CC1c1ccccc1Cl (configuration not stated)	5	86*	nt	-3	0
COc1ccc(-c2cc3nc(-c4ccccc4)cc(N4CCN(C(C)=O)CC4)n3n2)cc1	80*	nt	nt	nt	nt
CC(C)OC(=O)C(=O)NNc1ccccc1	10	-44	0.08	129*	0
Cc1nn(C(C)C(=O)NNC(=S)Nc2ccc(F)cc2)c(C)c1[N+](=O)[O-] (configuration not stated)	-2	72*	0.62	-28	0
CCOc1cc(/C=C(\C#N)C(=O)NCC2CCCO2)ccc1OCC(N)=O (configuration not stated)	13	17	0.079	105*	0
CN1CCC(NC(=O)NC2CCCCC2)CC1	3	28	0.18	-2	0
Cc1ccc(NC(=O)c2sccc2C)nc1	-5	28	nt	-7	0
CCOC(=O)c1ccccc1NS(=O)(=O)c1ccccc1	2	-4	-1.1	1	0
CCc1ccc(-n2cc(-c3ccc(F)cc3)[n+]3c2SCCC3)cc1	-16	7	1.1	33	0
Cc1ccc(C)n1NC(=O)c1ccc(O)cc1	3	9	0.74	-6	0
Cc1ccc(-c2nn3c(C)nnc3c3ccccc23)cc1S(=O)(=O)NC(C)c1ccccc1 (configuration not stated)	91*	33	-0.26	1	0
COc1ccc(-c2n[nH]c(=S)n2/N=C/c2cccn2C)cc1	3	16	1.2	8	0
Cc1ccc(C)c(S(=O)(=O)N2CCN(C(=O)Cn3[nH]c(=O)c4ccccc4c3=O)CC2)c1	61*	nt	nt	21	0
S=c1[nH]c(-c2ccccc2)cn1/N=C/c1ccncc1	-2	70*	1.8	0	0
CCOC(=O)c1cccc(NC(=O)c2cc(C)nn2-c2ccccc2)c1	-2	42	nt	-7	0
C1CCCCCC2(CCCCC1)OCC(CN1CCOCC1)O2 (configuration not stated)	-9	-10	-0.22	9	0
COc1ccc(CN2CCNC(=O)C2CC(=O)N(C)Cc2ccon2)c(OC)c1 (configuration not stated)	-5	28	0.22	-32	0
CC(C)(C)C(=O)Nc1ccc(C(=O)N/N=C/c2ccccc2OC(=O)c2ccccc2)cc1	52*	47	-0.9	-16	0
COc1cc(/C=C2\C(=O)NN(c3ccccc3)C2=O)cc([N+](=O)[O-])c1O	-5	6	nt	109*	0
S=C(Nc1ccc2c(c1)OCCO2)Nc1ccccc1Cl	-4	18	nt	-2	0
SMILES	H9c2 protect	PHOSPHO1 block	Cl transport mod	Calb FLC	Efflux pump inh
COc1ccnc(N2CCN(c3ccccc3)CC2)c1C#N	2	3	nt	79*	0
COc1ccc(CCN(C)C2CCCN(S(=O)(=O)c3ccccc3F)C2)cc1OC (configuration not stated)	4	nt	nt	-6	0
CCc1ccc2nc(NC(=O)c3cc(C)on3)sc2c1	-18	12	42*	46	0
CCCCOc1cccc(C2C(C(=O)c3ccc(C)o3)=C(O)C(=O)N2Cc2ccco2)c1 (configuration not stated)	17	17	nt	79*	0
COc1cc2oc(=O)ccc2cc1[C@@H](O)[C@@H]1OC(C)(C)OC1(C)C	-6	nt	nt	nt	0
O=C(NC(=S)Nc1ccccn1)c1ccco1	-8	-13	10*	?	0
COc1ccc(F)cc1-c1cc(C(=O)NCc2ccc(F)cc2)[nH]n1	2	nt	nt	nt	nt
